# From PubChem BioAssay (NCATS)
# Inconclusive results are not listed. A number with no mark means an inactive call. Calls of active or inactive are those of the source. The call rests on the fitted dose curve; in most records, active means well fitted cell-killing curve with a large enough effect; inconclusive means small, poorly fitted or top-dose-only effect, or effect the other way; inactive means no such curve, though single readings can be large or run the other way.
# Test: Quantitative High-Throughput drug screen in 47 multiple myeloma cell lines against the NCATS MIPE library collection: VP6_DJ cell viability assay (AID 1919867); further: nearly all actives have a fitted effect of over 40% in size
# Settings: ATP luminescence, 48 h; series mostly up to 45.8 µM; viability (% of DMSO): at the top concentration
# Source text: PI: Beverly A. Mock Ph.D.
# Laboratory of Cancer Biology and Genetics,
# Center for Cancer Research, National Cancer Institute,
# National Institute of Health, Bethesda, Maryland
# Drug resistance and disease progression are common in multiple myeloma (MM) patients, underscoring the need for new therapeutic combinations. […] We hypothesized that effective combinations would reduce MYC expression and enhance p16 activity. […] These preclinical data identify potentially useful drug combinations for evaluation in drug-resistant MM and reveal potential mechanisms of combined drug sensitivity.
# Described herein is the primary MIPE qHTS used to cherrypick compounds. Validated compounds were then further tested for potential synergistic activiy.
# [1] Peat TJ, Gaikwad SM, Dubois W, Gyabaah-Kessie N, Zhang S, Gorjifard S, Phyo Z, Andres M, Hughitt VK, Simpson RM, Miller MA, Girvin AT, Taylor A, Williams D, D'Antonio N, Zhang Y, Rajagopalan A, Flietner E, Wilson K, Zhang X, Shinn P, Klumpp-Thomas C, McKnight C, Itkin Z, Chen L, Kazandijian D, Zhang J, Michalowski AM, Simmons JK, Keats J, Thomas CJ, Mock BA. Drug combinations identified by high-throughput screening promote cell cycle transition and upregulate Smad pathways in myeloma. Cancer Lett. 2023 Aug 1;568:216284. doi: 10.1016/j.canlet.2023.216284. Epub 2023 Jun 24. PMID: 37356470; PMCID: PMC10408729.
# SEQUENCE No. (e.g., 1, 2, 3, etc.); […] (e.g., Cells, Incubation, Reagent, etc.); VALUE and DESCRIPTION.
# 1; Cells; 5 uL; white, solid bottom 1536-well Greiner assay plate.
# 2; Compounds; 23 nL; Kalypsis pin tool (Wako USA) equipped with a 1536-well pin head to transfer to the assay plates.
# 3; Incubation; 48 hours; 37C incubation.
# 4; Reagent;5uL; CellTiter Glo (Promega).
# 5; Detector; 425V; Luminescence; Viewlux PerkinElmer.
# NOTES (numbers refer to Sequence numbers above)
# 1. The cell-based screening methods employed in this study were like those previously published. Briefly, the corresponding myeloma cell lines were screened in 1,536-well plates with 500 cells, 5-uL per well for inhibition of cell viability (assessed by measuring ATP levels with CellTiterGlo).
# 2. NCATS MIPE 4.0 library of approved and investigational drugs were added using the Kalypsis pin tool. Wells treated with DMSO only for 100% viability and media only for 0% viability were used as controls.
# 3. The assay plates were covered and incubated for 48 hours in a 37C, 5% CO2 incubator with controlled humidity.
# 4. After 48 hours, CellTilter-GloTM luminescent substrate mix (Promega) reagent was added to the assay plate and plates we incubated for 5 min at room temperature.
# 5. Signal was measured as median relative luminescence units on a ViewLux (PerkinElmer) multiplate reader.
# [1] Heske CM, Davis MI, Baumgart JT, Wilson K, Gormally MV, Chen L, Zhang X, Ceribelli M, Duveau DY, Guha R, Ferrer M, Arnaldez FI, Ji J, Tran HL, Zhang Y, Mendoza A, Helman LJ, Thomas CJ. Matrix Screen Identifies Synergistic Combination of PARP Inhibitors and Nicotinamide Phosphoribosyltransferase (NAMPT) Inhibitors in Ewing Sarcoma. Clin Cancer Res. 2017 Dec 1;23(23):7301-7311. doi: 10.1158/1078-0432.CCR-17-1121. Epub 2017 Sep 12. PMID: 28899971; PMCID: PMC6636827.
# Potency means the concentration at half of the fitted maximal effect.
SMILES,Potency,viability (% of DMSO)
CC1(C)CCC(CN2CCN(c3ccc(C(=O)NS(=O)(=O)c4ccc(NCC5CCOCC5)c([N+](=O)[O-])c4)c(Oc4cnc5[nH]ccc5c4)c3)CC2)=C(c2ccc(Cl)cc2)C1,7.43 µM (active),
O=C1c2ccccc2-[n+]2ccc3c([nH]c4ccccc43)c21,1.48 µM (active),
CC[C@H]1OC(=O)[C@H](C)C(=O)[C@H](C)[C@@H](O[C@H]2O[C@H](C)C[C@H](N(C)C)[C@@H]2O)[C@](C)(OC)C[C@@H](C)C(=O)[C@H](C)[C@H]2N(CCCCn3cnc(-c4cccnc4)c3)C(=O)O[C@]12C,11.8 µM (active),
O=c1c(-c2ccc(O)cc2)coc2cc(OC3O[C@H](CO)[C@H](O)[C@H](O)[C@H]3O)cc(O)c12 (stereo not given in full),2.64 µM (active),
Nc1ncnc2ccccc12,,143%
CC(C)C(C)C=CC(C)C1CCC2C3=CC=C4CC(O)CCC4(C)C3CCC21C (stereo not given),,148%
CO[C@H]1C=CC=C(C)C(=O)NC2=CC(=O)C(NCCN(C)C)=C(C[C@@H](C)C[C@H](OC)[C@@H](O)[C@@H](C)C=C(C)[C@@H]1OC(N)=O)C2=O,0.0093 µM (active),
CNC(=O)c1ccccc1Sc1ccc2c(C=Cc3ccccn3)n[nH]c2c1,14.8 µM (active),
COc1ccc(-c2oc3c(CC=C(C)C)c(OC4O[C@H](CO)[C@@H](O)[C@H](O)[C@@H]4O)cc(O)c3c(=O)c2OC2O[C@@H](C)[C@H](O)[C@@H](O)[C@@H]2O)cc1 (stereo not given in full),16.6 µM (active),
CO[C@H]1C[C@@H]2CC[C@@H](C)[C@@](O)(O2)C(=O)C(=O)N2CCCC[C@@H]2C(=O)O[C@H]([C@H](C)C[C@@H]2CC[C@H](OC(=O)C(C)(CO)CO)[C@H](OC)C2)CC(=O)[C@H](C)C=C(C)[C@@H](O)[C@@H](OC)C(=O)[C@H](C)C[C@H](C)C=CC=CC=C1C,20.9 µM (active),
COc1ccc(C2CC(c3ccccc3)=NN2c2ccc(S(N)(=O)=O)cc2)cc1 (stereo not given),16.6 µM (active),
CC1(C)S[C@H]2[C@H](NC(=O)[C@@H](N)c3ccc(O)cc3)C(=O)N2[C@@H]1C(=O)O,0.0743 µM (active),
O=C(OCC#CCSc1nnc(-c2cccc3ccccc23)o1)c1cc2ccccc2s1,,125%
Cc1c(O)cccc1C(=O)N[C@@H](CSc1ccccc1)[C@H](O)CN1C[C@H]2CCCC[C@@H]2C[C@@H]1C(=O)NC(C)(C)C,18.7 µM (active),
NC1=N[C@@]2(c3cc(NC(=O)c4ccc(F)cn4)ccc3F)COC[C@@H]2CS1,13.2 µM (active),
Cn1c(N2CCCCS2(=O)=O)nc(C(=O)NCc2ccc(F)cc2)c(O)c1=O,,99.7%
CCC(CC)[C@H](NC(C)=O)[C@@H]1[C@H](O)[C@@H](C(=O)O)C[C@@H]1N=C(N)N,4.18 µM (active),
NC(=O)c1cccc(-c2cc(Nc3ccc(OC(F)(F)F)cc3)ncn2)c1,14.8 µM (active),
O=C1Nc2ccc(Cl)cc2C(C#CC2CC2)(C(F)(F)F)O1 (stereo not given),16.6 µM (active),
NC(=O)c1ccc2nc(-c3ccc(Oc4ccc(Cl)cc4)cc3)[nH]c2c1,6.62 µM (active),

SMILES,Potency,viability (% of DMSO)
Clc1ccc(-c2nc3sccn3c2C=NOCc2ccc(Cl)c(Cl)c2)cc1,,152%
Cc1[nH]c(C=C2C(=O)Nc3ccc(S(=O)(=O)Cc4c(Cl)cccc4Cl)cc32)c(C)c1C(=O)N1CCC[C@H]1CN1CCCC1,8.33 µM (active),
CCOC(=O)C1=C(N)Oc2ccc(Br)cc2C1C(C#N)C(=O)OCC (stereo not given),16.6 µM (active),
N#Cc1ccc(NC(=O)Nc2ccccc2Br)c2n[nH]nc12,10.5 µM (active),
OC[C@H]1O[C@@H](n2cnc3c2NC=NC[C@@H]3O)C[C@H]1O,14.8 µM (active),
CNC(=O)c1ccc2cc(C3(O)CCn4cncc43)ccc2c1 (stereo not given),,120%
NC(CO)(CO)CCc1ccc(Sc2cccc(OCc3ccccc3)c2)cc1Cl,8.33 µM (active),
O=c1cc(-c2cccc3c2Sc2ccccc2S3)oc(N2CCOCC2)c1,14.8 µM (active),
Cc1cccc(Nc2nc(-c3ccncc3)cs2)c1,18.7 µM (active),
COc1ccc2c(Oc3ccc(NC(=O)c4c(C)n(CC(C)(C)O)n(-c5ccccc5)c4=O)cc3F)ccnc2c1,11.8 µM (active),
O=c1cc(N2CCOCC2)oc2c(-c3cccc4c3sc3ccccc34)cccc12,3.72 µM (active),
CN(C)Cc1cccc(N=C(c2ccccc2)c2c(O)[nH]c3cc(C(=O)N(C)C)ccc23)c1,13.2 µM (active),
O=C1NC(=O)C(=Cc2ccc(-c3ccc(F)cc3)o2)S1,14.8 µM (active),
C=C1C(=O)OC2C=C(C)CCC=C(C)CCC12 (stereo not given),8.33 µM (active),
C[C@H](NC(=O)C(=O)Nc1ccccc1C(C)(C)C)C(=O)N[C@@H](CC(=O)O)C(=O)COc1c(F)c(F)cc(F)c1F,,111%
CC(C)OC(=O)C(C)(C)Oc1ccc(C(=O)c2ccc(Cl)cc2)cc1,26.4 µM (active),
CC(C)C(=O)Nc1ncc(-c2cc(C(F)F)nn2-c2c(Cl)cccc2Cl)s1,18.7 µM (active),
O=C(Nc1cc(Cl)cc2c1[nH]c1cnccc12)c1cccnc1,7.43 µM (active),
O=C1NC(=O)C(=Cc2ccc3c(c2)OC(F)(F)O3)S1,14.8 µM (active),
CCOC(=O)O[C@]1(C(=O)OCCl)CC[C@@H]2[C@H]3CCC4=CC(=O)C=C[C@]4(C)[C@@H]3[C@@H](O)C[C@@]21C,20.9 µM (active),
